Consider 88 molecules from publication PMC4336329 (PLoS ONE, 2015).

Among all 310,000 compounds or so, about 14,000 (4.5%) showed an effect of 50% or more. Effects have a minus sign here. The sample holds strong results, similar compounds and a random draw of the others, so the mix is not that of the screen.
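Note: peak tail current of the secondary pulse compared with the same well before compound.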

The target of this experiment is human ether-à-go-go-related gene (hERG) potassium channel (human, UniProt Q12809). Nature of the experiment: primary screen, population patch clamp on CHO cells stably expressing hERG; higher = less effect of the substance.
human ether-à-go-go-related gene (hERG) potassium channel, sequence (Q12809 whole entry, looked up): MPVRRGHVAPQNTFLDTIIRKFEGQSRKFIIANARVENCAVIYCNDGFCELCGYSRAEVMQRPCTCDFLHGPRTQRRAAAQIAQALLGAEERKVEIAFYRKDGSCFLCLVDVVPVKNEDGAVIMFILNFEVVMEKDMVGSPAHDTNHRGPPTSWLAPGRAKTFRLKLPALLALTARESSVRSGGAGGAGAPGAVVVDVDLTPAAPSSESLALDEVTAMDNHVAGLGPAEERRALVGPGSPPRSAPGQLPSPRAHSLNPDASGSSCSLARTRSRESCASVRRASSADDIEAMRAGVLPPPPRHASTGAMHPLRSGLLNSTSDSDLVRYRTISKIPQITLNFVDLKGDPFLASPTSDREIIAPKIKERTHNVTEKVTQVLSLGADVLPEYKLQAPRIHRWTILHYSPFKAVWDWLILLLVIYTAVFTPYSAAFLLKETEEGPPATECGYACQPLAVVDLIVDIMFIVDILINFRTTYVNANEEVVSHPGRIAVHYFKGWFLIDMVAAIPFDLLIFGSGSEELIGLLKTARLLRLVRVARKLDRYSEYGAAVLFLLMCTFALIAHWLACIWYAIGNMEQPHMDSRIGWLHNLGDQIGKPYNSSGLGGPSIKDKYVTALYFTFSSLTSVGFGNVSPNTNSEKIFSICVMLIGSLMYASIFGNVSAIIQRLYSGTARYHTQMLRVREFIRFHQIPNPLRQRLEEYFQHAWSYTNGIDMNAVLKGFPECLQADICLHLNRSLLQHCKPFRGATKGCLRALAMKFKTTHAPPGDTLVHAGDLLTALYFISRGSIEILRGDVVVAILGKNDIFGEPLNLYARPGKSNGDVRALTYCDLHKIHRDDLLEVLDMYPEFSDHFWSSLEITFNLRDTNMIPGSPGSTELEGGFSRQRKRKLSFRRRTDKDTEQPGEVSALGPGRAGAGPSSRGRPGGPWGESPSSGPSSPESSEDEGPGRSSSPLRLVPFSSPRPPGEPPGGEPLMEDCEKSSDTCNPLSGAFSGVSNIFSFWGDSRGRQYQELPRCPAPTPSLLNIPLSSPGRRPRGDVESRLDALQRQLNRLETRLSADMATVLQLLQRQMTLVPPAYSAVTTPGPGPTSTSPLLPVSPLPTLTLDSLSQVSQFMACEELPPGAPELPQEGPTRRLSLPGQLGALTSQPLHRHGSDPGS
As to `O=C(COC(=O)C1CC2CCCC(C1)C2=O)NC(=O)c1ccc(OC(F)F)cc1` (stereo not shown), the “hERG current change (%, negative = inhibition) at 10uM” value is recorded as 23.2%.
Next, `Cc1nnc(NC(=O)/C=C/c2ccco2)s1`: 26.3%.
Next, `Cl.Cn1nnnc1SCCNCc1ccccc1OCc1ccc(F)cc1`: -29.6%; `O=C1CCC(CCC(=O)N2CCCC(C(=O)c3ccc4c5c(cccc35)CC4)C2)=NN1` (stereo not shown): -54.4%; `Cc1cccc(C(=O)NCC(=O)NC(C)c2ccc(-n3ccnc3)cc2)c1` (stereo not shown): -68.5%.
To `CCOc1ccc(N(CC(=O)NCc2ccccc2)S(C)(=O)=O)cc1` belongs -10.9%; to `CC1CCC2(CC1)NC(=O)N(CC(=O)NCc1ccc(F)cc1)C2=O` (stereo not shown), -21.2%.
As to `CN(CC(=O)Nc1ccc(F)cc1)C(=O)COC(=O)C1CCN(c2ccc(C(F)(F)F)cn2)CC1`, the “hERG current change (%, negative = inhibition) at 10uM” value was -65.5%.
To `CCOC(=O)N1CCN(C(=O)CN(c2cccc(C)c2)S(=O)(=O)c2ccc(C)cc2)CC1` belongs -39.7%; to `Cc1nc(SCC(=O)Nc2ccc(C)c(F)c2)c2oc3ccccc3c2n1`, 4.4%.
To `CC(C)n1c(Nc2ccccc2)nc2ccccc21` belongs -1.84%.
To `O=C(CN(Cc1ccccc1)S(=O)(=O)c1ccc(Cl)cc1)NCC1CCCO1` (stereo not shown) belongs -9.79%.
In the case of `COCCCN1CCN(C2Cc3ccccc3Sc3ccc(Cl)cc32)CC1.O=C(O)/C=C\C(=O)O` (stereo not shown), the “hERG current change (%, negative = inhibition) at 10uM” value is given as -73.5%.
Next, `c1ccc(NCc2cccnc2)cc1`: 12.1%; `O=[N+]([O-])c1ccccc1S(=O)(=O)NCc1ccc(F)cc1`: 7.19%.
In the case of `CC(OC(=O)CNC(=O)c1ccco1)C(=O)Nc1ccc(Cl)cn1` (stereo not shown), the “hERG current change (%, negative = inhibition) at 10uM” value amounted to -11.4%.
To `COc1ccc(C2=NOC3(CC(=O)N(c4ccc(C)cc4)C3=O)C2)c(OC)c1` (stereo not shown) belongs 4.08%; to `CN(C)CCCNc1nc(-c2ccccc2)c2c(c1C#N)CC(C)(C)OC2`, -57.4%.
To `O=C(c1cc(-c2ccccc2)nn1CC1CC(c2cccnc2)=NO1)N1CCOCC1` (stereo not shown) belongs -4.25%; to `COc1ccc(OC)c(C2=Nn3c(nnc3-c3ccco3)SC2)c1`, -12.6%.
To `O=C(/C=C/c1ccc2ccccc2n1)N1CCN(S(=O)(=O)c2ccccc2F)CC1` belongs -15.9%.
For the molecule `CCCOc1cc(N)ccc1C(=O)OCCN(CC)CC.Cl`, the “hERG current change (%, negative = inhibition) at 10uM” value amounted to -18.9%.
With `O=C(Nc1ccc(S(=O)(=O)NCc2ccco2)cc1)c1ccc(F)cc1`, the “hERG current change (%, negative = inhibition) at 10uM” value is listed as -4.23%.
To `CCOc1cc2c(cc1OCC)C(C(=O)O)C(c1cc(OC)c(OC)c(OC)c1)N(C)C2=O` (stereo not shown) belongs 3.02%.
Next, `Cc1cc(C(=O)CSc2nn3c(=O)c(C(C)(C)C)nnc3s2)c(C)n1C`: 9.61%; `Nc1nc2n(n1)C(c1ccccc1Cl)CC(c1ccc(F)cc1)N2` (stereo not shown): -25.1%.
Next, `Cl.O=C(c1ccco1)N1CCN(C(c2ccccc2F)c2nnnn2CC2CCCO2)CC1` (stereo not shown): -17.2%; `Cc1nnc(NC(=O)C2CCCO2)s1` (stereo not shown): 3.17%; `Cn1c(CN2CCOCC2)nc2cc(NC(=O)c3ccc(Cl)cc3)ccc21`: -34.2%.
For `CC(=O)N1CCN(C(=O)CNC(=O)c2ccc(Br)o2)CC1`, the “hERG current change (%, negative = inhibition) at 10uM” value was 22.2%.
Next, `CCOc1ccccc1CN1CCN(Cc2cccc3c2OCO3)CC1CCO` (stereo not shown): -62.6%; `O=C(COC(=O)CNC(=O)c1cccc(Br)c1)Nc1nnc(-c2ccccc2)o1`: -0.546%.
To `CCOc1ccc(S(=O)(=O)NC2CC2)cc1` belongs 4.15%.
Next, `COc1cc(C(=O)N2CCCN(c3nc4cc(C)ccc4cc3C#N)CC2)cc(OC)c1OC`: -53.5%; `O=C(Nc1ccc(F)cc1)N1CCN(c2nc3ccccc3s2)CC1`: 1.48%.
For the molecule `Cc1cc(C)c[n+](CC(=O)c2ccccc2)c1.[Br-]`, the “hERG current change (%, negative = inhibition) at 10uM” value is recorded as 22.8%.
Next, `CCCCCN1C=CC=C/C1=C\C=C(C#N)C#N`: -70.9%; `CCOc1ccc(CN(C)C(C)C(=O)NCc2ccccc2)cc1` (stereo not shown): -54.8%.
Next, `Brc1ccc(CN2CCCCCC2)cc1`: -30.3%.
To `Cc1cccc(NC(=O)CCC2CCN(C(=O)c3ccc(C)s3)CC2)c1` belongs -65.5%; to `Cc1ccc(SCC(=O)OC(C)C(=O)NCc2ccccc2)cc1` (stereo not shown), -1.8%.
Regarding `COC(=O)c1ccc(NC(=O)C[n+]2ccccc2)cc1.[Cl-]`, the “hERG current change (%, negative = inhibition) at 10uM” value is 11.9%.
To `COc1cccc(-c2nc(CS(=O)(=O)CC(=O)NCCCN3CCOCC3)c(C)o2)c1` belongs 7.17%.
Next, `Cc1ccc(-c2cccc(C(=O)NCc3ccccc3)n2)c2ccccc12`: 17.8%; `CCCN1C2=NCCN2c2cc(C)c(C)cc21.Cl`: -30.7%.
`O=[N+]([O-])c1ccc(C[n+]2cc(-c3ccccc3)n3c2CCCCC3)cc1.[Br-]`: the “hERG current change (%, negative = inhibition) at 10uM” value is recorded as -35.3%.
To `Nc1c(Cl)cc(C(=O)c2c3ccc([N+](=O)[O-])cc3[n+]([O-])n2CCC[NH3+])cc1Cl.O=C([O-])C(F)(F)F` belongs -43.5%; to `CCCCNC(=S)NNC(=O)c1ccc2c(c1)OCO2`, 5.46%; to `CCOC(=O)c1[nH]c2cc3c(cc2c1NC(=O)CN1CCc2ccccc2C1)OCO3`, -0.934%.
`CCOC(=O)C1CCN(C(=O)c2ccc(SC)cc2OC)CC1`: the “hERG current change (%, negative = inhibition) at 10uM” value is -19.8%.
For `CC(C)n1c(N2CCN(C(=O)Nc3ccc(Cl)cc3)CC2)nc2ccccc21`, the “hERG current change (%, negative = inhibition) at 10uM” value was -36.3%.
To `COc1ccccc1C(=O)OCC(=O)Nc1ccc(Cl)cn1` belongs 10.1%.
Next, `CCOc1ccc(C2CC(c3cccc(OC)c3OC)n3nnnc3N2)cc1Cl` (stereo not shown): -19.2%; `CCCCn1c(Nc2ccccc2)nc2ccccc21`: 24.7%; `CC1CCCCN1CCNC(=O)c1cc2c(-c3ccccc3F)nn(C)c2s1` (stereo not shown): -56.1%.
Next, `CC(=O)NCCC(=O)Nc1cc(S(=O)(=O)N2CCCCC2)ccc1N1CCCCC1`: -5.37%; `COc1ccc(Nc2nc(N3CCN(S(=O)(=O)N(C)C)CC3)nc3ccccc23)cc1`: -5.03%.
As for `NNc1nc2sc3c(c2c(=O)[nH]1)CCc1ccccc1-3`, the “hERG current change (%, negative = inhibition) at 10uM” value is on record as 7.46%.
On to `O=C(C1CCCN1S(=O)(=O)c1cccc2nsnc12)N1CCCCC1` (stereo not shown), for which the “hERG current change (%, negative = inhibition) at 10uM” value was found to be 11%.
Next, `CCc1ccc(NC2CC(=O)N(CCc3ccc(OC)c(OC)c3)C2=O)cc1` (stereo not shown): -13.4%; `CN(Cc1ccccc1NS(=O)(=O)c1ccc2ccccc2c1)C1CCCCC1.Cl`: 7.73%; `Oc1cccc(/C=N/Nc2ccc(Cl)nn2)c1O`: 8.72%.
With `O=C(O)CN(Cc1ccccc1)S(=O)(=O)c1ccc(F)cc1`, the “hERG current change (%, negative = inhibition) at 10uM” value is 2.09%.
Next, `OC(CN1CCN(C(c2ccccc2)c2ccccc2)CC1)c1ccc(Br)cc1` (stereo not shown): -28.8%; `CC1CN(Cc2nc3c(c(=O)n(C)c(=O)n3C)n2Cc2cccc(Cl)c2)CC(C)O1` (stereo not shown): -14.2%; `O=C(c1cccs1)N1CCN(c2ccc([N+](=O)[O-])cc2F)CC1`: -56.8%.
To `Cc1cc(C)cc(-n2c(SC(C)C(=O)NCc3ccc4c(c3)OCO4)nc3ccccc3c2=O)c1` (stereo not shown) belongs 11.3%.
To `COc1ccc(S(=O)(=O)N2CCC(C(=O)NCCC3=CCCCC3)CC2)cc1OC` belongs -23.5%; to `Nn1c(COc2ccccc2F)nnc1SCC(=O)NC1CC1`, 0.387%; to `COC(=O)c1ccc(C2Nc3ccc(/C(C)=N/NC(=O)C(OC)c4ccccc4)cc3C3C=CCC32)cc1` (stereo not shown), -76.2%.
As to `CCOC(=O)C1SC2(C(F)(F)C(F)F)CC1(O)c1c(c(OC)c3occc3c1OC)O2` (stereo not shown), the “hERG current change (%, negative = inhibition) at 10uM” value is -3.47%.
To `CCNC(=S)N1CCN(C(c2ccccc2)c2ccccc2)CC1` belongs 2.6%.
`Cn1nc([N+](=O)[O-])nc1N1CCOCC1`: the “hERG current change (%, negative = inhibition) at 10uM” value was 23.7%.
To `N=C1/C(=C\c2ccc(-c3cccc(C(=O)O)c3)o2)C(=O)N=C2SC=C(c3ccccc3)N12` belongs 0.469%.
Next, `CCN(CC)CCSc1nnc2c3ccccc3n(Cc3ccccc3)c2n1`: -75.4%; `Cc1c(C(=O)N(C)C)c2ccc(Cl)cc2n1O`: 15.6%; `CCCCC12CN3CCN(CC(C3)/C1=N\NC(=O)c1ccccc1N)C2`: -70.8%.
Take `Cc1ccc(CN(C)CCc2ccccn2)cc1`: the “hERG current change (%, negative = inhibition) at 10uM” value was -41.1%.
To `CC(=O)NC1C(OCc2ccccc2)OC2COC(C)(C)OC2C1O` (stereo not shown) belongs 18.3%.
Next, `COc1ccc(C)cc1NC(=O)c1sc2ncn(CC(=O)N3CCCCC3)c(=O)c2c1C`: 9.03%; `O=C(Nc1cccc(-c2cccc(F)c2)c1)C1CCN(C2CCOCC2)CC1`: -75%.
To `C=CCN1C(=O)C(Cc2ccc(OC)cc2)S/C1=N\N=C\c1cccs1` (stereo not shown) belongs 13.1%; to `CSc1ccccc1OCc1cc(C(=O)N2CCN(C3CCCC3)C(=O)C2)no1`, -34.8%; to `CCC(=O)Nc1nnc(S(=O)(=O)N2CCCC2)s1`, 8.85%.
For the molecule `O=C(c1ccco1)N1CCN(C(c2ccccc2F)c2nnnn2Cc2cccs2)CC1` (stereo not shown), the “hERG current change (%, negative = inhibition) at 10uM” value is listed as -51%.
Next, `C/C(CCN1CCc2nc(-c3ccccc3)c(-c3ccccc3)cc2C1)=N\O[C@@H](C)c1cc(-c2c(C)cc(C)cc2C)no1`: 4.08%; `O=C1C2CCCN2C(=O)N1CCCCN1CCN(c2ccccc2)CC1` (stereo not shown): -21.6%.
To `C=CCOc1ccccc1/C=c1\sc2nc(-c3oc4ccccc4c3C)nn2c1=O` belongs -8.15%.
